Results reported in PubChem BioAssay (NCI).
The panel holds about 83,000 compounds, 20% with a hit somewhere; the sample as a whole holds those more often.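 Values shown are percent growth following 48 h exposure of cells in 96-well plates to a single concentration of compound; below 10 was considered active.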 Values without a mark were called inactive. Active and inactive are the calls of the source.

Key:
Assay in all cases: NCI-60 one-dose screen, 48 h (100 = growth as untreated, 0 = no growth, -100 = all killed)
Settings in all cases: 10 µM unless noted
[1] = tested on: NCI-H23 lung
[2] = tested on: NCI-H226 lung
[3] = tested on: NCI-H322M lung
[4] = tested on: HOP-62 NSCLC
[5] = tested on: NCI-H460 lung
[6] = tested on: HOP-92 NSCLC
[7] = tested on: NCI-H522 lung
[8] = tested on: A549/ATCC NSCLC
[9] = tested on: 786-0 renal
[10] = tested on: COLO 205 colon
[11] = tested on: DU-145 prostate
[12] = tested on: K-562 leukemia
[13] = tested on: MALME-3M melanoma
[14] = tested on: MDA-MB-231 breast
[15] = tested on: RXF 393 renal
[16] = tested on: SF-268 CNS
[17] = tested on: SF-295 CNS
[18] = tested on: SF-539 CNS
[19] = tested on: UACC-257 melanoma
[20] = tested on: M14 melanoma

Row | SMILES | growth [1] [%] | growth [2] [%] | growth [3] [%] | growth [4] [%] | growth [5] [%] | growth [6] | growth [7] | growth [8] [%] | growth [9] | growth [10] [%] | growth [11] [%] | growth [12] | growth [13] | growth [14] [%] | growth [15] [%] | growth [16] [%] | growth [17] [%] | growth [18] [%] | growth [19] [%] | growth [20] [%]
1 | CO[C@H]1CC[C@@]2(C)C(=CC[C@H]3[C@@H]4C[C@H](O)C[C@@]4(C)CC[C@@H]32)C1 | 67.8 | 82.4 | 91.3 | 62.4 | 42.9 | 35.6% | 71.6% | 81.9 | 61.5% | 61.5 | 42.1 | 20.7% | 52.1% | 56.2 | 58.5 | 49.2 | 40.8 | 38 | 65.2 | 36.6
2 | C=CCc1nc2ccccc2s1 | 95.7 | 101 | 106 | 100 | 104 | 98.6% | 86.6% | 103 | 108% | 113 | 114 | 96.9% | 115% | 103 | 122 | 108 | 117 | 119 | 90.4 | 108
3 | O=C(N/N=C\c1cc(Cl)ccc1O)N/N=C/c1cc(Cl)ccc1O | 45.7 | 73 | 74.7 | 54 | 16.1 | 21% | 14% | 26.2 | 78% | 46.3 | 87.4 | 18.4% | 74.1% | 48.3 | 85 | 57.9 | 25.5 | 39.3 | 65.5 | 50.4
4 | CC1(C)OC2[C@@H](CNC(=O)NC(=O)NC(=O)CI)O[C@@H](n3cnc4c(NC(=O)Nc5ccccc5)ncnc43)[C@H]2O1 (stereo not given in full) | 57.7 | 97.1 | 103 | 78 | 93.1 | -63.2% (active) | -76% (active) | 94.9 | -77.9% (active) | 51.7 | 105 | 4.48% (active) | -61.1% (active) | 58.4 | 54.9 | 73.4 | 84.6 | 27.2 | 94.7 | 69.4
5 | O=c1c2c3c(sc2n2cnnc2n1Cc1ccccc1)CCCC3 | 100 | 85 | 104 | 119 | 97.7 | 89.8% | 79.2% | 91.7 | 100% | 83.3 | 106 | 69.9% | 95.8% | 96.6 | 101 | 107 | 57.1 | 93.5 | 131 | 164
6 | Cc1nc(Cl)c2c(n1)N(C)c1ccc(Cl)cc1C(C)C2 (stereo not given) | 92.5 | 87.7 | 97.1 | 90.4 | 92.3 | 66% | 77.8% | 84.6 | 90% | 97.3 | 105 | 77.3% | 95.6% | 77.1 | 101 | 88.9 | 91.2 | 96.5 | 88 | 86.9
7 | COc1ccc(-c2c(C)nn3c(NCCN4CCOCC4)cc(C)nc23)cc1OC | 102 | 94.2 | 102 | 95 | 103 | 108% | 106% | 96.6 | 94.7% | 111 | 106 | 97.8% | 96.8% | 86 | 83.6 | 101 | 82 | 81.9 | 99.9 | 96.3
